# ST2 IL33 inh – IL1RL1 inhibition. AlphaLISA ST2-Fc/biotin-IL-33 interaction, 1 h. inhibition, % for hits at 17 µM. actives 2.3% (n = 78,000). AID 1259354; in the data active = inhibition above about 30%
# Target sequence (Q01638 whole entry, looked up): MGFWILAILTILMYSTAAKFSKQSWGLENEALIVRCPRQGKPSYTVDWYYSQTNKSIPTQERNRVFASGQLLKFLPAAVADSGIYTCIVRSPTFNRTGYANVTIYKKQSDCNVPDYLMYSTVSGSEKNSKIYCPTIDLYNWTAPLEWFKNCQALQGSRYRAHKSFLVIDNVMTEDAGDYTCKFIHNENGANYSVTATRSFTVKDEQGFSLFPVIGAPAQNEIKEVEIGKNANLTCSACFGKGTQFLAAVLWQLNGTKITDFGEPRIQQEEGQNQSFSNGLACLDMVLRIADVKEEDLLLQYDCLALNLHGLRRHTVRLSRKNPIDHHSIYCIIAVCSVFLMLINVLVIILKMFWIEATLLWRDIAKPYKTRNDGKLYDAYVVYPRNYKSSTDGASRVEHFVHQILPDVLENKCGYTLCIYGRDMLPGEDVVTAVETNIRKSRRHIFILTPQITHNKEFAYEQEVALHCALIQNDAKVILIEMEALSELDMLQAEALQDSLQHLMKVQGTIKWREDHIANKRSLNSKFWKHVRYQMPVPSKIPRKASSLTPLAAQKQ
# Active calls of the source: *; i = inactive; ! = a repeat was not active. The sample as a whole holds a higher share of hits than the screen did.
SMILES,ST2 IL33 inh
O=C1CCC(=O)NCCCCCN(O)C(=O)CCC(=O)NCCCCCN(O)C(=O)CCC(=O)NCCCCCN1,39%*
Cn1c(CN2C[C@H](O)C[C@H]2c2nc(-c3ccccc3)no2)nc2ccccc21,i
COc1ccc(S(=O)(=O)N2CCN(C(=O)c3cccc([N+](=O)[O-])c3)CC2)cc1,i
CC(C)Oc1ccc(C(=O)Nc2cccc(-c3nc4ncccc4o3)c2)cc1,i
Cc1cccc(C)c1NC(=O)CSc1nnc2sc3ccccc3n12,i
COc1cc([N+](=O)[O-])cc(C=Nc2cccc(-c3nc4c(C)cccc4o3)c2)c1O,i
Cc1cc(NC(=O)CSC2=Nc3ccccc3C3=NC(c4ccccc4)C(=O)N23)n[nH]1 (configuration not stated),i
O=C(c1ccc2nc3ccccc3c(=O)n2c1)N1CCN(Cc2ccc3c(c2)OCO3)CC1,i
Cc1ccc(-c2ncccc2O)cc1[N+](=O)[O-],i
CCc1cc2c(=O)c(-c3ccc4c(c3)OCO4)coc2cc1OC(C)C,i
COc1ccc(Nc2cc(C)nc(N3CCN(S(=O)(=O)c4ccc(C)cc4C)CC3)n2)cc1,i
COc1ccc(S(=O)(=O)N2c3cc(C)ccc3C(C)=CC2(C)C)cc1,i
Cn1ccnc1CN(Cc1cc(F)c(F)c(F)c1)C1CC1,i
Nc1ccc(Oc2ccc(N)c(N)c2)cc1,44%*
O=C(CN1C(=O)S/C(=C\c2ccccc2OCc2cccc(F)c2)C1=O)N1CCOCC1,30%*
O=c1oc2ccc(Br)cc2cc1-c1nc(-c2cccs2)cs1,30%*
Oc1oc(-c2ccc(Br)cc2)nc1C=Nc1cc(Cl)ccc1Cl,i
O=c1cc(CCn2cccn2)nc(-c2ccc(CN3CCC[C@@H]3CO)cc2)[nH]1,i
COc1ccc(N(C(=O)c2ccc(C(C)(C)C)cc2)C2C=CS(=O)(=O)C2)cc1 (configuration not stated),i
CCN1CCN(C(=O)c2cc(=O)c3ccccc3o2)C(C)C1=O (configuration not stated),i
O=C(c1ccc([N+](=O)[O-])cc1)N1CCN(c2ccccn2)CC1,i
Cc1ccc(N2CN=c3s/c(=C\c4ccco4)c(=O)n3C2)cc1,34%*
COc1cc(OC)cc(C(=O)N2CCN=C2SCc2c(F)cccc2Cl)c1,i
CN(c1ccccc1)c1ccc(/C=C/[N+](=O)[O-])cc1,50%*
Cc1ccc(-n2c(SCC(=O)N3CCc4ccccc43)nc3c(c2=O)SCC3)cc1,97%*!
SMILES,ST2 IL33 inh
O=C(COc1ccc2ccccc2c1)NCCSc1c[nH]c2ccccc12,i
COc1ccc2c(=O)c(-c3ccccc3C)c(C(F)(F)F)oc2c1,75%*
O=C1C(Nc2ccccc2)=CC(c2ccccc2[N+](=O)[O-])N1c1ccccc1 (configuration not stated),30%*
CC1(C(=O)N2CCC(Cn3cc(CN4CC[C@H](O)C4)nn3)CC2)CCCCC1,i
COc1ccc(OC)c(NC(=O)c2cc3ccccc3o2)c1,i
NNC(=O)CN1CCN(Cc2ccc3c(c2)OCO3)CC1,i
O=C(Nc1cc(Br)ccc1O)c1noc2c1CCc1ccccc1-2,i
Cc1cccc(N=Cc2c(Nc3cccc(C)c3)nc3ccccn3c2=O)c1,44%*
Cc1cc([N+](=O)[O-])ccc1NC(NC(=O)c1cccs1)C(=O)c1ccccc1 (configuration not stated),35%*
COc1ccc(N2CCN(C(=O)c3cc4cc5ccc(OC)cc5nc4o3)CC2)cc1,i
Cc1nc2ccccc2c2oc(C(=O)NC3CCCCC3)cc12,i
Cn1cnnc1C1CCCN(Cc2cc3n(n2)CCCNC3)C1 (configuration not stated),i
CCOc1ccccc1/C=C1\N=C(c2ccc(OC)c([N+](=O)[O-])c2)OC1=O,i
C=CCNc1nc2ccccc2nc1NS(=O)(=O)c1ccc(Br)cc1,33%*
CNCC(=O)NC(C)c1cnn(-c2ccccc2OC)c1 (configuration not stated),i
COc1ccccc1N1CCN(C(=O)Nc2ccc([N+](=O)[O-])cc2)CC1,i
CC(=O)N[C@@H]1c2ccccc2C2(CCN(Cc3nc4ccccc4n3C)CC2)[C@H]1OCc1ccccc1,i
CCn1cc(S(=O)(=O)CC(=O)Nc2ccc(F)cc2)c2ccccc21,i
Cc1ccc(OCC(=O)Nc2ccc(C)cc2[N+](=O)[O-])c(C)c1,i
Cc1ccc(N(C(=O)c2ccccc2Cl)C2C=CS(=O)(=O)C2)cc1C (configuration not stated),i
COc1cc(CN2C[C@H]3CC=CC[C@H]3C2)cc(OC)c1OC(C)C(=O)O (some centres not stated),i
O=C1Nc2ccccc2C1=Nc1ccc(C(=O)O)cc1,i
Cc1cc([N+](=O)[O-])nn1CCCC(=O)Nc1cc(Br)ccc1O,i
Ic1ccc(OCCCN2CCCC2)cc1,i
CC1=C(/C=C/c2ccc(Cl)cc2Cl)C(=O)c2ccccc2C1=O,37%*
SMILES,ST2 IL33 inh
Cc1ccc2oc(-c3ccc(NC(=O)c4ccccc4Cl)cc3O)nc2c1,i
CC(C)c1nccc(CN2CCCC3(C2)C(=O)N(C)c2ccccc23)n1 (configuration not stated),i
Cc1cccc(NC(=O)NC(N)=O)c1,i
CCOC(=O)c1c(NC(C)=O)sc2c1CCN(Cc1ccccc1)C2,i
COc1ccc(-n2c(N)c(C#N)c3nc4ccccc4nc32)cc1,i
O=C(NCc1ccco1)c1cc(-c2ccc(Cl)s2)nc2ccccc12,i
Cc1cc(Cl)ccc1-c1ccc(C=O)o1,i
O=C(NCc1ccccc1)C(=O)NCC1OCCc2ccccc21 (configuration not stated),i
CCSC[C@H](N)C(=O)NCc1cnn2ccccc12,i
O=C(Nc1ccccc1F)c1oc2ccccc2c1NC(=O)C1CCCC1,i
Cc1cc(N2CCC(C)CC2)nc2ccc(NC(=O)CCC(=O)N3CC(C)CC(C)C3)cc12 (configuration not stated),i
COc1ccc(-n2nc3ccc(NC(=O)c4ccc(OC)c(Cl)c4)cc3n2)cc1,33%*
COc1ccc(Nc2cc(C)nc(N3CCN(S(=O)(=O)c4ccc(OC)c(C)c4)CC3)n2)cc1,i
Cc1ccc(NC2(C(=O)N(C)CC3CCCNC3)CCCC2)cc1 (configuration not stated),i
O=C(Nc1cccc(-c2ccco2)c1)C1CCN(Cc2cccn2-c2ccccn2)CC1,32%*
